Measurements as given in PubChem BioAssay (NCATS).
“And” between values parts separate entries of the source, which are not always exact repeats. Equal values may be shown once. Inconclusive results are not listed. Where a call stands in place of a potency, no number is given. The source made the active and inactive calls. Calls follow the shape of the dose curve; as a rule, active = well fitted inhibition curve with a large enough effect; inconclusive = small, poorly fitted or top-dose-only effect; inactive = flat fitted curve, though single readings scatter.

Assay: P-glycoprotein substrates identified in KB-8-5-11 adenocarcinoma cell line, qHTS therapeutic library screen (AID 1346987); also: nearly all actives have a fitted effect of over 65% in size
Details: KB-8-5-11 (P-gp overexpressing) viability, CellTiter-Glo, 72 h; series mostly up to 44.5 µM
Summary of the method: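 KB-8-5-11, a colchicine-selected P-gp-overexpressing KB-3-1 subline, was grown without colchicine for the assay. Cells were seeded at 500 cells/well, dosed in concentration-response and incubated 72 h at 37 degree C, 5% CO2. Viability was read by CellTiter-Glo luminescence.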
Potency is read from the fitted curve at half-maximal effect.

Structure (SMILES)	Potency	outcome
Cc1csc(N(C(=O)CSc2ccc(-c3ccccc3)nn2)C2CC2)n1	inactive	
C/C=C(\C)C(=O)O[C@H]1C[C@](C)(O)[C@H]2CC=C(C)[C@H]2[C@@H]2OC(=O)[C@H](C)[C@H]21	inactive	
CNc1cc2[nH]c(=O)n(-c3ccc(NC(=O)NS(=O)(=O)c4ccc(Cl)s4)cc3)c(=O)c2cc1F	inactive	
C/C=C(\C)C(=O)OC1C(C)C2(O)C(C=C(CO)CC3(O)C(=O)C(C)=CC32)C2C(C)(C)C12OC(C)=O (centres undefined)	inactive	
NC(N)=NC(=O)c1cnn(-c2cccc3ncccc23)c1C1CC1	inactive	
CC(C)(C)C1CCN(C(=O)n2ncc(C(O)(c3ccccc3)c3ccccc3)n2)CC1	20.6 µM (active)	
CC1(CO)CC2C(O)C3=C(CC(C)(O)C2C1)C(=O)OC3 (centres undefined)	inactive	
CN1CCC(c2cn(C)c3ccc(OS(=O)(=O)c4c(F)cccc4F)cc23)CC1	18.4 µM (active)	
CCNC(=O)N1CCCN(c2ccc(C(=O)NCCc3ccc(Cl)cc3Cl)cc2NC(=O)c2cccc(Cl)c2)CC1	inactive	
C=C1CCN([C@H](C)[C@](O)(Cn2cncn2)c2ccc(F)cc2F)CC1	inactive	
CCC(C)CC(=O)OC1C(=O)C(CO)=CC(O)C1C(C)C (centres undefined)	7.31 µM (active)	
CC1(C=O)CCCC2(C)C1CCC13CC(CO)C(CCC12)C3 (centres undefined)	inactive	
COC(=O)c1sccc1S(=O)(=O)Nc1ccc(Nc2ccccc2)cc1OC	inactive	
C=C(C)[C@@H]1CC[C@]2(C(=O)O)CC[C@]3(C(=O)O)[C@H](CCC4[C@@]5(C)CCC(=O)C(C)(C)C5CC[C@]43C)C12 (some centres undefined)	inactive	
CC[N+]1(C/C2=C/CCCCCC2)CCC(NC(=O)C2c3cc(Cl)ccc3Oc3ccc(Cl)cc32)CC1 (centres undefined)	inactive	
CCCC1([C@H](O)C/C=C/[C@H]2[C@H](O)CC(=O)[C@@H]2CCCCCCC(=O)OC)CCC1	inactive	
CC1(C)C2CC[C@]3(C)[C@H](C(=O)C=C4[C@@H]5C[C@@](C)(C(=O)O)CC[C@]5(C)CC[C@]43C)[C@@]2(C)CC[C@@H]1O[C@H]1O[C@H](C(=O)O)[C@@H](O)[C@H](O)[C@H]1O[C@@H]1O[C@H](C(=O)O)[C@@H](O)[C@H](O)[C@H]1O (some centres undefined)	inactive	

Structure (SMILES)	Potency	outcome
c1ccc(-c2ccc(CNc3nc(-c4ccccn4)nnc3-c3ccccc3)cc2)cc1	4.61 µM (active)	
CNC(=O)c1ccc2c(c1)CCO[C@H]2CCN1CCN(c2ccc(OC)cc2)CC1	inactive	
Cc1ccc(C)c(-c2cc(C(F)(F)F)nn2-c2ccc(S(N)(=O)=O)cc2)c1	23.1 µM (active)	
C[C@H](Oc1cc(-n2cnc3ccc(CN4CCN(C)CC4)cc32)sc1C(N)=O)c1ccccc1C(F)(F)F	4.61 µM (active)	
Cc1cccc(C#Cc2cc(F)cc(C#N)c2)n1	inactive	
CO[C@H]1O[C@@H]2O[C@@]3(C)CCC4[C@H](C)CCC([C@H]1C)[C@]42OO3 (some centres undefined)	inactive	
O=C(Cn1cnnn1)N[C@@H]1C(=O)N2C(C(=O)O)=C(CSc3nncs3)CS[C@H]12	inactive	
Cn1c(CO)c(-c2ccccc2)c2cc([N+](=O)[O-])ccc21	inactive	
NS(=O)(=O)c1ccc(N2CCN(CC[C@@H]3OCCc4ccccc43)CC2)cc1	inactive	
COc1ccc(C#Cc2ccc(C(=O)N3CCC[C@@H](O)C3)c(F)c2)cc1	inactive	
O=C[C@H](O)[C@@H](O)[C@H](O)[C@H](O)CO	inactive	
CCc1ccccc1OC[C@@H](O)CN[C@H]1CCCc2ccccc21	20.6 µM (active)	
CCC(C)[C@H]1O[C@]2(C=C[C@@H]1C)C[C@@H]1C[C@@H](C/C=C(\C)[C@@H](O[C@H]3C[C@H](OC)[C@@H](O[C@H]4C[C@H](OC)[C@H](NC(C)=O)[C@H](C)O4)[C@H](C)O3)[C@@H](C)/C=C/C=C3\CO[C@@H]4[C@H](O)C(C)=C[C@@H](C(=O)O1)[C@]34O)O2 (some centres undefined)	5.17 µM (active) and 18.4 µM (active)	
Cc1cc(C)nc(SCC(=O)Nc2ncc(Cc3cccc4ccccc34)s2)n1	inactive	
CCC(C)c1ccc(NC(=O)Cn2cnc3c2c(=O)n(C)c(=O)n3C)cc1 (centres undefined)	inactive	
O=C(O)c1cc2ccccc2c(Cc2c(O)c(C(=O)O)cc3ccccc23)c1O	inactive	
C=C1CO[C@@]2(O[C@H]3CC4C5CC=C6C[C@@H](O)C[C@@H](O[C@@H]7OC[C@H](O)[C@H](O[C@@H]8OC[C@@H](O)[C@H](O)[C@H]8O)[C@H]7O[C@@H]7O[C@@H](C)[C@H](OC(C)=O)[C@@H](OC(C)=O)[C@H]7OC(C)=O)[C@]6(C)C5CC[C@]4(C)[C@@H]3[C@@H]2C)[C@@H](O)[C@H]1OC1OC(C)C(O)C(O)C1O (some centres undefined)		inactive [at 9.29 µM]
